JMJD2A Tudor inh = qHTS Assay for Inhibitors of JMJD2A-Tudor Domain | Lysine-specific demethylase 4A (Homo sapiens), O75164 | AlphaScreen JMJD2A-Tudor / H3K4me3 peptide binding | Potency, µM (series often up to 114 µM), without a hit: at the top dose activity change, negative = inhibition, actives largely listed as inhibitors | actives 4.4% (n = 390,000); further: on the % scale 0 is the no-effect control and ±100 the full control effect; nearly all actives have a fitted effect of over 50% in size
BAZ2B block = qHTS Assay for Inhibitors of BAZ2B | Bromodomain adjacent to zinc finger domain protein 2B (Homo sapiens), Q9UIF8 | AlphaScreen BAZ2B-H3K14Ac peptide displacement | Potency, µM (top dose mostly 114 µM), for the others: at the highest dose activity change, negative = inhibition, hits mostly inhibitors | actives 4.4% (n = 360,000); further: on the % scale 0 is the no-effect control and ±100 the full control effect; nearly all actives have a fitted effect of over 60% in size
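BAZ2B (50 nM) with biotin-H3(5-23)K14Ac peptide (50 nM) in PBS pH 7.4, 0.01% Tween-20, preformed 30 min, then compound 30 min at room temperature; top concentration 110uM. AlphaScreen streptavidin donor/nickel chelate acceptor beads (10 ug/mL final), 20 min dark, signal read.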
GLS inhibitor = qHTS for Inhibitors of Glutaminase (GLS) | Glutaminase kidney isoform, mitochondrial (Homo sapiens), O94925 | GLS enzymatic activity, qHTS titration | Potency, µM (titrated, usually from 45.5 µM), for inactives: top-dose activity change, negative = inhibition, hits mostly inhibitors | actives 0.21% (n = 410,000); further: on the % scale 0 is the no-effect control and ±100 the full control effect
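Two-point fluorescence kinetic (t0, 30 min RT) for hKGA; glutamate detected via glutamate oxidase–HRP–Amplex Red. Substrate: 1 mM L-glutamine solution; buffer 45 mM KH2PO4, pH 8.2.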
HP1b chromo inh = HTS for Inhibitors of HP1-beta Chromodomain Interactions with Methylated Histone Tails. Chromobox protein homolog 1 (Homo sapiens), P83916. AlphaScreen HP1-beta / biotin-H3K9me3 peptide binding. Potency, µM (highest dose often 114 µM), for inactives: top-dose activity change, negative = inhibition, usual class: inhibitors. actives 0.56% (n = 390,000). AID 540317, 2011; further: nearly all actives have a fitted effect of over 70% in size
Target sequence (P83916 whole entry, looked up): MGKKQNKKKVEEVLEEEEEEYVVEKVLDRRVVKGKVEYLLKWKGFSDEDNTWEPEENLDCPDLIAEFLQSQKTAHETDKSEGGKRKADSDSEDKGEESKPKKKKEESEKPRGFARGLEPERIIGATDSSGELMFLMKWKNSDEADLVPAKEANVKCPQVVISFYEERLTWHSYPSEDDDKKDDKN
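HP1-beta protein (50 nM final) preincubated 30 min at room temperature with biotinylated H3(1-18)K9me3 peptide (50 nM) in PBS pH 7.4, 0.01% Tween-20, then compound added for 30 min. AlphaScreen streptavidin donor/nickel chelate acceptor beads (10 ug/mL final), 30 min dark, luminescence read.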
G9a block = qHTS Assay for Inhibitors of Histone Lysine Methyltransferase G9a. G9a H3K9 monomethylation, AlphaScreen, 2 h. Histone-lysine N-methyltransferase EHMT2 (Homo sapiens), Q96KQ7. actives 8.8% (n = 350,000). Potency, µM (doses to about 102 µM), inactives show top-dose activity, negative = inhibition, most hits filed as inhibitors; further: on the % scale 0 is the no-effect control and ±100 the full control effect; nearly all actives have a fitted effect of over 75% in size
Target sequence (Q96KQ7 913-1193 limits assumed): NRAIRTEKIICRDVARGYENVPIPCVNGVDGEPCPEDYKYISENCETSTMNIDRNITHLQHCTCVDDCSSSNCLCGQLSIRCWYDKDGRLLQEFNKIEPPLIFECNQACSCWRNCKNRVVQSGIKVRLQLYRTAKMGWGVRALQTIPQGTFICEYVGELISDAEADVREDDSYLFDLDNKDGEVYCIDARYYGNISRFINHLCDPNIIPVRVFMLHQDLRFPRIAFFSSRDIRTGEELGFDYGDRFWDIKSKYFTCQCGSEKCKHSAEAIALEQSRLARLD
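Using a bead-based AlphaScreen, monomethylated H3K9 product from 2 h room-temperature reactions (G9a 20 nM, peptide 500 nM, SAM 20 uM) was detected with 0.5 ug/mL rabbit anti-H3K9me1 antibody.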
* hit, by the source's call; ? = inconclusive; . = no result given; [ ] = another dose, or the depositor's remark. In the library only some 10% were active in any assay of this set; here they are far more common. The call rests on the fitted dose curve; in most records, active means well fitted curve in the direction sought with a large enough effect; inconclusive means small, poorly fitted or top-dose-only effect, or another doubt; inactive means no such curve, though single readings can be large; an effect the other way counts as inactive or inconclusive. Potency means the concentration at half of the fitted maximal effect.

SMILES | JMJD2A Tudor inh | BAZ2B block | GLS inhibitor | HP1b chromo inh | G9a block
COc1ccc(OCC(O)CN(C)C(=O)/C=C/c2cccc([N+](=O)[O-])c2)cc1 (centres undefined) | -14% | -19% | 22% | 20%[57 µM] | 14%
CC1(C(=O)NS(=O)(=O)Cc2cccc(Cl)c2)CCN1C(=O)C1CCCCC1 (centres undefined) | . | . | 0% | . | .
Cc1ccc2cc(-c3noc(C(C)(C)C)n3)c(=O)[nH]c2c1 | -19% | 9% | 11% | 42% | -3%[59 µM]
COc1ccc(C(=O)CCNc2ccc3c(c2)OCCO3)cc1 | -19% | -27% | 7% | -5% | 3.2µM*
CC(C)S(=O)(=O)C/C(N)=N/OS(=O)(=O)c1ccc(Cl)cc1 | -12% | -1% | -5% | 12% | .
Cn1c(=O)c2cc3c(nc2n(C)c1=O)CC(c1ccccc1)CC3=O (centres undefined) | 56µM* | -34% | 1% | 3% | -1%
Cc1ccc(OCC(=O)NNC(=O)c2ccc(NC(=O)C3CC3)cc2)c(C)c1 | -16% | -2% | 9% | 30% | 66%
O=C1NN=COc2ccccc21 | -15% | 56µM* | 10% | 28% | -5%[12.7 µM]
Cc1cc(=O)oc2cc(OCC(=O)NCc3ccccn3)ccc12 | -11% | -7% | 9% | 13% | 30%
CCC(=Nc1ccc(N)cc1)C1=C(O)C(C(=O)OC)C(C)(C)CC1=O (centres undefined) | -35% | ? | -3% | -13% | 50µM*
N#CCCN(C(=O)COC(=O)CNC(=O)C12CC3CC(CC(C3)C1)C2)c1ccccc1 | -14% | -4% | -8% | 17% | -3%[0.501 µM]
Nc1ccc(-n2nncc2-c2ccc(Cl)cc2)cc1 | ? | -7% | -3% | -4% | 7.1µM*
CCOc1ccc(NC(=S)NC(=O)/C=C/c2ccc(C)cc2)c([N+](=O)[O-])c1 | -18% | ? | 1% | 7% | -39%
O=C(CCSCCC(=O)NCc1ccco1)NCc1ccco1 | 20µM* | 56µM* | -27% | ? | ?
Cc1ccc(C)c(-n2c(Cc3cc(=O)[nH]c(=O)[nH]3)nnc2SC(C)C)c1 | -14% | 7% | 0% | 92% | 50µM*
COc1cc(/C=N/NC(=O)c2ccoc2C)ccc1O | 3% | 8% | 23% | 24% | 50µM*
CCCCOc1cccc(C2C(C(=O)c3ccc(C)o3)=C(O)C(=O)N2c2nnc(C)s2)c1 (centres undefined) | ? | -24% | -7% | 4% | .
O=c1c2ccccc2cnn1Cc1n[nH]c(=S)n1-c1cc(Cl)cc(Cl)c1 | 25µM* | -34% | 2% | 21% | 0.4µM*
C=CCc1cccc2cc(C(=O)Nc3ccc(CC(=O)O)cc3)c(=O)oc12 | -12%[11.4 µM] | 32µM* | -26% | -23% | 50µM*
COc1ccc(-c2cc(OC(=O)c3ccc(F)cc3)c3c(C)oc(C)c3c(=O)c2)cc1 | . | 50µM* | . | . | 25µM*
O=C(CSc1nnc(-c2ccccc2F)n1C1CCCCC1)N1CCCC1 | -10% | -2% | 6% | 21% | -6%
CC(=O)Nc1ccc(N2C(=O)c3cccc4c(O)ccc(c34)C2=O)cc1 | ? | 50µM* | 0% | 16% | ?
COc1ccc(CN2CCNC(=O)C2CC(=O)N(C)Cc2nccs2)c(OC)c1 (centres undefined) | -32% | -11%[57.1 µM] | 4% | 17% | 3%
CC(O)[C@H]1CC[C@H]2[C@@H]3CC[C@H]4C[C@@H](O)CC[C@]4(C)[C@H]3/C(=N/O)C[C@]12C (some centres undefined) | -17% | 10% | 13% | 10% | -8%[2.33 µM]
CCOC(=O)c1c(NC(=O)c2cc(-c3ccc(OC)c(OC)c3)on2)sc2c1CCCC2 | 0% | 11% | -19% | 51% | 4µM*
O=C(c1ccc(Cn2c(=S)[nH]c3ccc(N4CCOCC4)cc3c2=O)cc1)N1CCC(N2CCCCC2)CC1 | -21% | -37% | -11% | 12% | 40µM*
